In PubChem BioAssay AID651660 (Broad Institute, 2012):
Hit rate of the full screen: of about 1,900 compounds, about 15 (0.8%) were called active.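 The calls were made as follows: active = every replicate shows at least 50% inhibition; inconclusive = mean inhibition at least 50% but some replicate below; inactive = the rest.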 The sample as a whole holds a higher share of actives than the screen did.

The compounds below were run against DNA repair protein RAD52 homolog (Homo sapiens) (UniProt P43351) (assay: inhibition of RAD52-mediated strand annealing – biochemical, FRET, single point, primary screen (AID 651660;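 also: 0% = median of neutral control wells and 100% = median of positive control wells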)). Conditions: Recombinant RAD52 ssDNA annealing, FRET fluorescence, 30 min; at 18.7 µM; stronger effect = higher value.
Chain of DNA repair protein RAD52 homolog (Homo sapiens) (P43351 whole entry, looked up): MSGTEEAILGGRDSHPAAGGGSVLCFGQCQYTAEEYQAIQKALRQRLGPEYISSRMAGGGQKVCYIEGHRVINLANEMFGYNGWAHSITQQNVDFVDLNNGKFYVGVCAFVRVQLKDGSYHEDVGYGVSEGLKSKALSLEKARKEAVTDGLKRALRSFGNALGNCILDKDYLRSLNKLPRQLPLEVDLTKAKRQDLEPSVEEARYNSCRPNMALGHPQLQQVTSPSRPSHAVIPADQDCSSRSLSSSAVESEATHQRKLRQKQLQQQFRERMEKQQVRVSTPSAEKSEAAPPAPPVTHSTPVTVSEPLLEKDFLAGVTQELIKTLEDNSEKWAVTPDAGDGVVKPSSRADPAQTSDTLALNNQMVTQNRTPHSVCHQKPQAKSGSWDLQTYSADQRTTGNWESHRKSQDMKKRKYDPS
With `C[N+]1(C)CCOC(O)(c2ccc(-c3ccc(C4(O)C[N+](C)(C)CCO4)cc3)cc2)C1` (stereo not given) the inhibition was 61.8% (active).
With `O=C1NCCN2CCCC12` (stereo not given) the inhibition was -1.15% (inactive).
`COc1cc2c3cc1Oc1cc(ccc1O)C[C@@H]1c4c(cc(OC)c(O)c4Oc4ccc(cc4)C[C@H]3N(C)CC2)CCN1C` was tested, and the inhibition was 77.6% (active).
In the case of `CN1C(=O)N(C)C(=O)C2(Cc3ccccc3N3CCOCC32)C1=O` (stereo not given), the inhibition is reported as -0.534% (inactive).
`C=C1[C@@H](C)[C@H]2[C@H](Cc3ccccc3)NC(=O)[C@]23OC(=O)/C=C/[C@H](O)CCC[C@@H](C)C/C=C/[C@H]3[C@@H]1O` was tested, and the inhibition was -0.777% (inactive).
In the case of `CCC1(c2ccccc2)C(=O)N(COC)C(=O)N(COC)C1=O`, the inhibition is reported as -5.47% (inactive).
In the case of `CCNC(=S)N(C)CCc1cc2c(c(OC)c1C=C1C(=O)N(C)C(=O)N(C)C1=O)OCO2`, the inhibition is reported as -15% (inactive).
`c1cnc2c(c1)ccc1ncccc12` was tested, and the inhibition was -3.46% (inactive).
For `CC(C)(C)C(O)C(Oc1ccc(Cl)cc1)n1cncn1` (stereo not given), the inhibition was -119% (inactive).
For `NCCc1c[nH]c2ccc(F)cc12`, the inhibition was 0.119% (inactive).
